Experimental data reported in ChEMBL document CHEMBL1157539, “Thousands of chemical starting points for antimalarial lead identification” (Nature, 2010).

What was measured:
Assay type in all cases: functional
Plasmodium falciparum [1] = assay: GSK_TCMDC: Inhibition of Plasmodium falciparum 3D7 in whole red blood cells, using parasite LDH activity as an index of growth. Test compounds present at 2uM
Plasmodium falciparum [2] = assay: GSK_TCMDC: Inhibition of Plasmodium falciparum Dd2 in whole red blood cells, using parasite LDH activity as an index of growth. Test compounds present at 2uM
HepG2 = assay: GSK_TCMDC: Percent inhibition of human HepG2 cell line. Test compounds present at 10uM.

SMILES | Inhibition (Plasmodium falciparum [1]) | Inhibition (Plasmodium falciparum [2]) | Inhibition (HepG2)
CC(CN(C)C)C(=O)Nc1cccc(-c2ccc(-c3nc4cc(F)ccc4[nH]3)cc2)c1 (stereo unspecified) | 100% | 100% | 11%
CCn1c(-c2nonc2N)nc2c(-c3cccc(NC(=O)Nc4ccc5c(c4)CCC5)c3)ncc(OCCCN)c21.O=C(O)C(F)(F)F | 99% | 94% | 26%
COc1cccc(C(=O)NCc2cccs2)c1Oc1ccccc1 | 98% | 4% | 0%
COc1cc(CCNc2nc(NCc3ccccc3-c3ccccc3)nc(N3CCC(N)CC3)n2)ccc1O.O=C(O)C(F)(F)F | 100% | 70% | 25%
Cc1[nH]c2c(C)cccc2c1C1CCN(CCC2CCN(C(=O)/C=C/c3ccc(Cl)c(Cl)c3)CC2)CC1 | 100% | 79% | 67%
CCNC(=O)Nc1cccc(-c2ccc(-c3nc4cccc(C)c4[nH]3)s2)c1 | 96% | 20% | 32%
CC(C)c1cc(Oc2c(I)cc(CCNC(=N)N)cc2I)ccc1O.Cl | 98% | 54% | 19%
COc1ccccc1C1CCN(C2CCC(NC(=O)/C=C/c3cccc(Cl)c3)CC2)CC1 (stereo unspecified) | 92% | 20% | 54%
CCOc1cc(C)ccc1C1CCN(CCN2CCC(CNC(=O)c3ccc(-c4ccc(C(F)(F)F)cc4)cc3)CC2)CC1 | 98% | 89% | 53%
CCOc1cc(Cc2cnc(N)nc2N)cc(OCC)c1O | 89% | 0% | 6%
Cc1[nH]c2ccccc2c1C=NNc1nc(=Nc2ccccc2)[nH]c(=Nc2ccccc2)[nH]1 | 87% | 23% | 3%
Fc1cccc(COc2ccc(Nc3ncnc4ccc(C#C[C@H]5CCCN5)cc34)cc2Cl)c1 | 91% | 26% | 7%
CN(c1ccc2c(c1)nc(NC(=O)C1(c3cc(F)ccc3F)CC1)n2C)c1ccnc(Nc2cccc(CS(C)(=O)=O)c2)n1.O=C(O)C(F)(F)F | 89% | 46% | 42%
Cc1ccc(-c2csc(C)n2)c(C)c1 | 98% | 0% | 12%
N#Cc1cccc(NC(=O)Nc2ccc(-c3ccc(-c4nc5cc(C(F)(F)F)ccc5[nH]4)cc3)cc2)c1 | 100% | 100% | 51%
Cc1cc(N(CCCN(C)C)Cc2cc(F)cc(F)c2)nc(Nc2ccc(Cl)cc2)n1 | 99% | 97% | 37%
CCCC(=O)Nc1ccc(OCCCN(Cc2cccc(C(F)(F)F)c2)c2ccc(C#N)c(C(F)(F)F)c2)cc1 | 90% | 89% | 0%
Cl.NOCCCCOc1ccc(Br)cc1 | 99% | 0% | 0%
CC(=O)O.C[C@H](NC(=O)[C@H](Cc1ccccc1)NC(=O)OC(C)(C)C)C(=O)N[C@@H](CC1CCCCC1)C(O)CN (stereo partly specified) | 96% | 64% | 0%
COc1cc(-c2nc(-c3ccncc3)c(-c3ccc4c(c3)CCC4=NO)[nH]2)ccc1OCCN1CCCCC1.Cl | 100% | 80% | 75%
COC(=O)c1ccc(CCCNCC(O)c2cccc(C(F)(F)F)c2)cc1 (stereo unspecified) | 97% | 88% | 0%
O=C(c1cccc(-c2ccc(-c3nc4cc(C(F)(F)F)ccc4[nH]3)cc2)c1)N1CCCCC1CN1CCC(O)C1 (stereo unspecified) | 92% | 100% | 19%
Cc1cccc2nc(-c3ccc(-c4cccc(CN5CCC(C(N)=O)CC5)c4)cc3)[nH]c12.O=C(O)C(F)(F)F | 87% | 16% | 9%
Cl.c1ccc(COc2ccc(Nc3ncnc4cnc(-c5ccc(CN6CCCCC6)o5)cc34)cc2)cc1 | 90% | 13% | 0%
O=C(O)C(F)(F)F.c1cc(-c2ccc(CNCc3ccc(-c4csnn4)cc3)cc2)cc(-c2nc3ccccc3[nH]2)c1 | 100% | 96% | 60%
CC(C)n1cc(CN2CCCC(C(=O)Nc3cccc(-c4cc5ccccc5[nH]4)c3)C2)cn1 (stereo unspecified) | 96% | 65% | 34%
Nc1nc2ccc(S(=O)(=O)Nc3ccc(C(=O)N[C@@H](CCC(=O)O)C(=O)O)c(F)c3)cc2c(=O)[nH]1 | 97% | 16% | 37%
